Laboratory results taken from PubChem BioAssay (EPA / NIEHS).
Several values for one entry are separate records, joined by “and”; a condition that tells them apart may be missing. Equal entries are not always repeated. Records with an inconclusive call do not appear. Some compounds were tested as several samples or in several runs, with calls that do not always agree. Activity calls are given as the source filed them. The calls were made as follows, unless noted: active = hit-call score of the fitted dose curve at least 0.9, where 1 is the maximum; inconclusive = response in the unintended direction; inactive = score below 0.9.

Tested on: not listed separately
Experiment: CCTE_Shafer_MEA_dev_per_network_spike_spike_percent: CCTE's Neural Network Formation Assay for Percent of Spikes in a Network Spike, Shafer Lab (AID 2284054; active = hit-call score of the fitted dose curve at least 0.9, where 1 is the maximum; inactive = score below 0.9)
How it was run: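 Rat primary cortical cultures, 1.5 x 10^5 cells/well on MEA. Continuous compound exposure d0–12, medium/compound renewed DIV 5, 9. Network-spike spike % (0.05 s peak window), AUC over 4 recordings, DMSO baseline.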

Question: Which outcome does the source give for `OB(O)O` here?
Answer: The outcome was “inactive”.

Question: What does the source list for `CC(C)(c1ccc(O)cc1)c1ccc(O)cc1`?
Answer: AC50: 6.65 µM (active); outcome: inactive

Question: Which outcome does the source give for `CCCCC(CC)CN1C(=O)C2C3C=CC(C3)C2C1=O` (stereo unspecified) here?
Answer: Its outcome is “inactive”.

Question: For `CCN(CC)C(=O)c1cccc(C)c1`, which outcome is on record?
Answer: Its outcome is “inactive”.

Question: For `CCCCOCCOCCOCc1cc2c(cc1CCC)OCO2`, which outcome is on record?
Answer: The outcome was “inactive”.

Question: With `C#CCOC(=O)[C@@H](C)Oc1ccc(Oc2ncc(Cl)cc2F)cc1` as the compound, how does the outcome read?
Answer: Its outcome is “inactive”.

Question: With `CSC(=O)c1cccc2nnsc12` as the compound, how does the outcome read?
Answer: Its outcome is “inactive”.

Question: Which outcome does the source give for `CCCN(CCC)C(=O)SCC` here?
Answer: Its outcome is “inactive”.

Question: Which AC50 does the source give for `CC1(C)C(C=C(Cl)Cl)C1C(=O)OCc1cccc(Oc2ccccc2)c1` (stereo unspecified) here?
Answer: Its AC50 is 22.2 µM (active) and 5.34 µM (active).

Question: For `COCCO`, which outcome is on record?
Answer: Its outcome is “inactive”.

Question: For `S=C(S)NCCNC(=S)S.[Mn+2].[S-]C([S-])=NCCN=C([S-])[S-].[Zn+2]`, which outcome is on record?
Answer: The outcome was “inactive”.

Question: Which outcome does the source give for `O=C(O)c1ccccc1` here?
Answer: Its outcome is “inactive”.

Question: Which outcome does the source give for `Oc1ccc(C(c2ccc(O)cc2)C(Cl)(Cl)Cl)cc1` here?
Answer: The outcome was “inactive”.

Question: Which outcome does the source give for `S=C([S-])NCCNC(=S)[S-].[Mn+2]` here?
Answer: Its outcome is “inactive”.

Question: With `Cc1nn(C)c(Oc2ccccc2)c1C=NOCc1ccc(C(=O)OC(C)(C)C)cc1` as the compound, how does the AC50 read?
Answer: The AC50 was 0.00238 µM (active).

Tested on: DIO3 (gene 1735)
Experiment: CCTE_GLTED_hDIO3: CCTE's human Deiodinase 3 (DIO3) Inhibition Assay, Great Lakes Toxicology and Ecology Division (GLTED) Lab (AID 2284055);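 also: potency is for inhibition seen as loss of released iodide signal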
Description: CCTE_GLTED_hDIO3 is a cell-free, single-readout assay designed to test the inhibitory activity of chemicals toward human iodothyronine Deiodinase type 3 (DIO3) enzyme. Enzyme is incubated in presence of test chemical for 3 hours during which uninhibited enzyme liberates free iodide from substrate. Free iodide is measured in a second step using the Sandell-Kolthoff method.CCTE_GLTED_hDIO3 is the assay component measured from the CCTE_GLTED_hDIO3 assay. It is designed to make measurements of enzyme activity, a form of enzyme reporter, as detected with absorbance signals by spectrophotometry.Data from the assay component CCTE_GLTED_hDIO3 was analyzed into 1 assay endpoint. This assay endpoint, CCTE_GLTED_hDIO3, was analyzed in the positive analysis fitting direction relative to DMSO as the negative control and baseline of activity. Using a type of enzyme reporter, loss-of-signal activity can be used to understand changes in the enzymatic activity as they relate to the gene DIO3. Furthermore, this assay endpoint can be referred to as a primary readout, because the performed assay has only produced 1 assay endpoint. To generalize the intended target to other relatable targets, this assay endpoint is annotated to the 'deiodinase' intended target family, where the subfamily is 'deiodinase Type 3'.
[…] assay, developed at Great Lakes Toxicology and Ecology Division (GLTED) within the EPA's Center for Computational Toxicology and Exposure (CCTE), is designed to test the chemicals' ability to inhibit DIO3. Assay uses human deiodinase type 3 (DIO3) enzyme produced with adenovirus expression system. Assay is based on iodide release measured by the Sandell-Kolthoff method and is run in 96-well plate format with assay plates run in triplicate (n=3). The method used for the deiodinase assay was largely based on Renko et al. (2012, 2015). These works describe the utilization of the SK reaction to measure deiodinase-liberated iodide in a 96-well-plate format. The SK reaction is based on the reduction of the yellow-colored cerium IV to the non-colored cerium III by arsenic, with the rate of this reaction increased in the presence of iodide in a concentration-dependent manner (Sandell and Kolthoff, 1937). Iodinated test chemicals can interfere as competitive inhibitors, or if the stock chemical has contaminating free-iodide present. Other chemicals, e.g.: nitrite, iron, and thiocyanate can interfere with the Sandell-Kolthoff reaction (see Sandell and Kolthoff, 1937).

Question: Which AC50 does the source give for `CCOC(=O)C(C)Oc1ccc(Oc2nc3ccc(Cl)cc3o2)cc1` (stereo unspecified) here?
Answer: The AC50 was 15.3 µM (active).

Question: Which AC50 does the source give for `CC(=O)S[C@@H]1CC2=CC(=O)CC[C@]2(C)[C@H]2CC[C@@]3(C)[C@@H](CC[C@@]34CCC(=O)O4)[C@H]12` here?
Answer: Its AC50 is 100 µM (active).

Question: Which AC50 does the source give for `CC(C)CCCCCCc1ccc(O)cc1` here?
Answer: The AC50 was 18.8 µM (active).

Question: Which AC50 does the source give for `CCCCCOC(=O)COc1cc(N2C(=O)C3=C(CCCC3)C2=O)c(F)cc1Cl` here?
Answer: Its AC50 is 100 µM (active).

Question: For `CCCN(CCC)c1c([N+](=O)[O-])cc(C(F)(F)F)c(N)c1[N+](=O)[O-]`, which AC50 is on record?
Answer: Its AC50 is 21.4 µM (active).

Question: With `S=C(S)NCCNC(=S)S.[Mn+2].[S-]C([S-])=NCCN=C([S-])[S-].[Zn+2]` as the compound, how does the AC50 read?
Answer: The AC50 was 43.6 µM (active).

Question: With `Oc1ccc(C(c2ccc(O)cc2)C(Cl)(Cl)Cl)cc1` as the compound, how does the AC50 read?
Answer: The AC50 was 143 µM (active).

Tested on: not listed separately
Experiment: CCTE_Shafer_MEA_dev_LDH: CCTE's Lactate Dehydrogenase Assay for Cytotoxicity in the Neural Network Formation Assay, Shafer Lab (AID 2284068);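 also: exposure for twelve days from plating with re-dosing on DIV 5 and 9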
How it was run: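 Rat cortical primary neurons, MEA culture; dosing day 0–12, full medium plus compound exchange DIV 5, 9. Read-out: LDH enzyme activity, spectrophotometric. DMSO = negative control/baseline; signal loss → cytotoxicity.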

Question: With `CC(C)(c1ccc(O)cc1)c1ccc(O)cc1` as the compound, how does the outcome read?
Answer: The outcome was “inactive”.

Question: For `CCCCC(CC)CN1C(=O)C2C3C=CC(C3)C2C1=O` (stereo unspecified), which outcome is on record?
Answer: The outcome was “inactive”.

Question: For `CCCCOCCOCCOCc1cc2c(cc1CCC)OCO2`, which AC50 is on record?
Answer: Its AC50 is 15.3 µM (active).

Question: With `C#CCOC(=O)[C@@H](C)Oc1ccc(Oc2ncc(Cl)cc2F)cc1` as the compound, how does the outcome read?
Answer: The outcome was “inactive”.

Question: With `CCCN(CCC)C(=O)SCC` as the compound, how does the outcome read?
Answer: The outcome was “inactive”.

Question: Which AC50 does the source give for `CC1(C)C(C=C(Cl)Cl)C1C(=O)OCc1cccc(Oc2ccccc2)c1` (stereo unspecified) here?
Answer: Its AC50 is 22.6 µM (active) and 9.58 µM (active).

Question: With `COCCO` as the compound, how does the outcome read?
Answer: Its outcome is “inactive”.

Question: For `S=C(S)NCCNC(=S)S.[Mn+2].[S-]C([S-])=NCCN=C([S-])[S-].[Zn+2]`, which outcome is on record?
Answer: The outcome was “inactive”.

Question: With `O=C(O)c1ccccc1` as the compound, how does the outcome read?
Answer: The outcome was “inactive”.

Question: With `Oc1ccc(C(c2ccc(O)cc2)C(Cl)(Cl)Cl)cc1` as the compound, how does the outcome read?
Answer: Its outcome is “inactive”.

Question: Which outcome does the source give for `S=C([S-])NCCNC(=S)[S-].[Mn+2]` here?
Answer: Its outcome is “inactive”.

Question: Which AC50 does the source give for `Cc1nn(C)c(Oc2ccccc2)c1C=NOCc1ccc(C(=O)OC(C)(C)C)cc1` here?
Answer: The AC50 was 0.002 µM (active).

Tested on: not listed separately
Experiment: CCTE_Shafer_MEA_acute_AB: CCTE's Alamar Blue Assay for Cytotoxicity in the Neural Acute Assay, Shafer Lab (AID 2284069);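 also: active compounds lower the viability signal compared with DMSO wells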
How it was run: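 Read-out: resazurin fluorescence (ex 544, em 590 nm) after CTB reagent at 1:6 dilution in fresh media. Cells: primary rat cortical neuron networks, DIV 13 or 15, chemically exposed on MEA plates; DMSO as negative control/baseline.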

Question: For `OB(O)O`, which outcome is on record?
Answer: The outcome was “inactive”.

Question: With `O=C(c1ccc(O)cc1O)c1ccc(O)cc1O` as the compound, how does the outcome read?
Answer: The outcome was “inactive”.

Question: With `CC(C)CCCCCCc1ccc(O)cc1` as the compound, how does the outcome read?
Answer: The outcome was “inactive”.

Question: For `COC(=O)c1ccccc1C(=O)O`, which outcome is on record?
Answer: The outcome was “inactive”.

Question: Which outcome does the source give for `CC(C)(c1ccc(O)cc1)c1ccc(O)cc1` here?
Answer: Its outcome is “inactive”.

Question: For `CC(C)(C)[C@@H](O)[C@@H](Cc1ccc(Cl)cc1)n1cncn1`, which outcome is on record?
Answer: The outcome was “inactive”.

Question: Which outcome does the source give for `CCCCC(CC)CN1C(=O)C2C3C=CC(C3)C2C1=O` (stereo unspecified) here?
Answer: The outcome was “inactive”.

Question: With `C#CCOC(=O)[C@@H](C)Oc1ccc(Oc2ncc(Cl)cc2F)cc1` as the compound, how does the outcome read?
Answer: The outcome was “inactive”.

Question: Which outcome does the source give for `C=CCOC(Cn1ccnc1)c1ccc(Cl)cc1Cl` (stereo unspecified) here?
Answer: The outcome was “inactive”.

Question: Which outcome does the source give for `O=C(c1ccccc1)C1CCCCC1` here?
Answer: Its outcome is “inactive”.

Question: For `CCNc1nc(N)nc(Cl)n1`, which outcome is on record?
Answer: The outcome was “inactive”.

Question: With `O=C(O)c1ccccc1` as the compound, how does the outcome read?
Answer: The outcome was “inactive”.

Question: For `N#CSCSc1nc2ccccc2s1`, which outcome is on record?
Answer: The outcome was “inactive”.

Question: With `O=C(Nc1ccc([N+](=O)[O-])cc1Cl)c1cc(Cl)ccc1O` as the compound, how does the outcome read?
Answer: Its outcome is “inactive”.

Question: With `Cc1nn(C)c(Oc2ccccc2)c1C=NOCc1ccc(C(=O)OC(C)(C)C)cc1` as the compound, how does the outcome read?
Answer: Its outcome is “inactive”.

Tested on: not listed separately
Experiment: CCTE_Shafer_MEA_dev_AB: CCTE's Alamar Blue Assay for Cytotoxicity in the Neural Network Formation Assay, Shafer Lab (AID 2284083);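 also: resazurin reduction fluorescence as viability of cultured neurons; twelve days of exposure from plating with re-dosing on DIV 5 and 9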
How it was run: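 Rat cortical primary cultures, 1.5 x 10^5 cells/well on MEA; continuous compound exposure over 12 days of network development, re-dosed with full medium change DIV 5 and 9. Alamar Blue fluorescence; loss of signal = cytotoxicity vs DMSO baseline.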

Question: Which outcome does the source give for `OB(O)O` here?
Answer: Its outcome is “inactive”.

Question: Which outcome does the source give for `CCCCC(CC)CN1C(=O)C2C3C=CC(C3)C2C1=O` (stereo unspecified) here?
Answer: The outcome was “inactive”.

Question: For `CCCCOCCOCCOCc1cc2c(cc1CCC)OCO2`, which outcome is on record?
Answer: The outcome was “inactive”.

Question: For `C#CCOC(=O)[C@@H](C)Oc1ccc(Oc2ncc(Cl)cc2F)cc1`, which AC50 is on record?
Answer: The AC50 was 10.1 nM (active).

Question: With `CSC(=O)c1cccc2nnsc12` as the compound, how does the outcome read?
Answer: The outcome was “inactive”.

Question: With `CCCN(CCC)C(=O)SCC` as the compound, how does the outcome read?
Answer: Its outcome is “inactive”.

Question: For `CC1(C)C(C=C(Cl)Cl)C1C(=O)OCc1cccc(Oc2ccccc2)c1` (stereo unspecified), which AC50 is on record?
Answer: Its AC50 is 26.4 µM (active) and 14.7 µM (active).

Question: Which outcome does the source give for `S=C(S)NCCNC(=S)S.[Mn+2].[S-]C([S-])=NCCN=C([S-])[S-].[Zn+2]` here?
Answer: The outcome was “inactive”.

Question: Which outcome does the source give for `Oc1ccc(C(c2ccc(O)cc2)C(Cl)(Cl)Cl)cc1` here?
Answer: Its outcome is “inactive”.

Question: Which outcome does the source give for `S=C([S-])NCCNC(=S)[S-].[Mn+2]` here?
Answer: The outcome was “inactive”.

Question: For `Cc1nn(C)c(Oc2ccccc2)c1C=NOCc1ccc(C(=O)OC(C)(C)C)cc1`, which AC50 is on record?
Answer: The AC50 was 9.23 nM (active).
